TDP1 cell CPT – qHTS for Inhibitors of human tyrosyl-DNA phosphodiesterase 1 (TDP1): qHTS in cells in presence of CPT | Potency, µM (highest dose often 46.2 µM), without a hit: at the top dose activity change, negative = growth inhibition, actives largely listed as inhibitors | hit rate 12% among 420,000 | chicken DT40 Tdp1-/-;hTDP1 cells + 20 nM CPT, ATP luminescence, 48 h; also: % is scaled to controls: 0 for no effect and ±100 for the full control effect; nearly all actives have a fitted effect of over 55% in size
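Chicken DT40 Tdp1-/- cells complemented with human TDP1, 400 cells/well, exposed to compounds plus 20 nM camptothecin for at least 48 h at 37 C; viability read as ATP content by CellTiter-Glo luminescence.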
ClpP mod – qHTS Assay for Activators of ClpP. hit rate 1.9% among 340,000. Potency, µM (series often up to 57.5 µM), for the others: at the highest dose activity change, negative = active. purified B. subtilis ClpP, FRET peptide cleavage, 20 min; active = well fitted falling curve with a large enough effect; inconclusive = small, poorly fitted or top-dose-only effect; inactive = no such curve, though single readings can be large or run the other way; also: the source files actives as falling curves though it sought activators and does not explain the sign; nearly all actives have a fitted effect of over 65% in size
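Buffer: 100 mM Tris/HCl pH8, 100 mM KCl, 0.05% low protease BSA, 2.5% glycerol, 0.01% Tween-20. ClpP 10 microg/mL final; 20 min RT; delta FRET normalized to ADEP and DMSO controls.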
TDP1 block – qHTS Assay for Inhibitors of Tyrosyl-DNA Phosphodiesterase (TDP1); Tyrosyl-DNA phosphodiesterase 1 (Homo sapiens), Q9NUW8; recombinant TDP1, AlphaScreen DNA substrate cleavage; Potency, µM (titrated, usually from 130 µM), inactives show top-dose activity change, negative = inhibition, hits mostly inhibitors; hit rate 0.28% among 350,000; AID 485290, 2010; also: % is scaled to controls: 0 for no effect and ±100 for the full control effect; nearly all actives have a fitted effect of over 40% in size
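Enzyme-compound mixtures sat 15 min at room temperature, followed by a 5 min reaction with 15 nM final substrate and 10 min with AlphaScreen beads. Recombinant human Tdp1 was used at 1 nM final.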
DT40 TDP1 no CPT – qHTS for Inhibitors of human tyrosyl-DNA phosphodiesterase 1 (TDP1): qHTS in cells in absence of CPT; DT40 Tdp1-/- hTDP1 cells, no CPT, ATP luminescence, 48 h; Potency, µM (highest dose often 46.2 µM), inactives show top-dose activity change, negative = growth inhibition, usual class: inhibitors; hit rate 15% among 420,000; AID 686978, 2013; also: % is scaled to controls: 0 for no effect and ±100 for the full control effect; nearly all actives have a fitted effect of over 55% in size
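Compound effects on proliferation are scored in DT40 Tdp1-/-;hTDP1 cells in the absence of CPT. ATP levels (CellTiter-Glo luminescence) are recorded after a ≥48 hr, 37 °C incubation.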
* hit, by the source's call; ? = inconclusive; / = no result given; ! = repeats disagree; [ ] = dose if it differs, or a comment. In the library only some 17% were active in any assay of this set; here they are far more common. Unless noted, calls follow the shape of the dose curve; as a rule, active = well fitted curve in the direction sought with a large enough effect; inconclusive = small, poorly fitted or top-dose-only effect, or another doubt; inactive = no such curve, though single readings can be large; an effect the other way counts as inactive or inconclusive. Potency is read from the fitted curve at half-maximal effect.

SMILES	TDP1 cell CPT	ClpP mod	TDP1 block	DT40 TDP1 no CPT
COc1cc(C(=O)OC(C)c2ccc(F)cc2)ccc1OCC(=O)N1CCOCC1 (configuration not stated)	?	-10%	1%	23µM*
O=C(c1cccs1)N1CCN(c2ncc(C(F)(F)F)cc2Cl)CC1	?	0%	-1%	?
COc1ccc(C(=O)N2CCC(C(=O)N3CCN(c4ccc(OC)cc4)CC3)CC2)cc1	?	/	-1%[0.0935 µM]	?
O=S(=O)(O)c1cc(I)c(O)c2ncccc12	21µM*	/	-2%	21µM*
CC1=CCC2COC(c3ccc[n+](Cc4ccccc4)c3)C1C2 (configuration not stated)	3.7µM*	-4%	7%	2.9µM*
Cn1cccc1C(=O)N1CCC2(CC1)CCN(c1ccc(-c3ccccc3)cc1)CC2	9.2µM*	/	/	8.2µM*
CCc1cc(SC#N)cc(C)c1NC(=O)CCl	1.5µM*	-4%	-2%	1.6µM*
Cc1noc(C)c1S(=O)(=O)Nc1ccc2c(c1)C(=O)N([C@@H](C)CO)C[C@@H](C)[C@@H](CN(C)CC1CCCCC1)OCCCC[C@@H](C)O2	23µM*	-5%	/	15µM*
CC1Cc2ccccc2N1C(=O)CSc1nnc(N)s1 (configuration not stated)	-3%	0%	6%	2%
COc1ccc(OC)c(C2=Nn3c(nnc3-c3cc(OC)ccc3OC)SC2)c1	/	/	10%	/
COc1ccc(C(=O)OC(C)CN2CCOCC2)cc1 (configuration not stated)	-3%	1%	/	-11%
O=C(c1ccc2c(=O)n3c(nc2c1)CCCCC3)N1CCN(c2ccc(Cl)cc2)CC1	23µM*	-1%	/	18µM*
COc1ccc(CN2CCN(Cc3c[nH]c4ccccc34)CC2)cc1OC	-29%	0%	/	-12%
CC1(C(=O)Nc2cccc(OC(F)(F)F)c2)Cc2c(-c3cccc(C(F)(F)F)c3)ccnc2O1 (configuration not stated)	?	-21%	/	?
O=C(Nc1ccncc1)c1cccc(S(=O)(=O)N2CCOCC2)c1	-7%	1%	/	?
COCCCNC(=O)C[C@H]1C[C@H](C(=O)N(C(C)C)C(C)C)[C@@]2(C)c3[nH]c4cc(-c5ccco5)ccc4c3CCN2C1=O	16µM*	3%	2%[56.1 µM]	23µM*
Cc1oc2ncnc(N3CCCCC3)c2c1C(=O)Nc1cccc(F)c1	?	4%	-1%	?
NC(COCc1ccccc1)c1csc(NC(=O)Nc2cccc(Cl)c2)n1 (configuration not stated)	23µM*	2%	/	?
CCN(CC)C(=O)c1cnn(-c2ccc(F)cc2)c1-n1cccc1	/	-1%	3%	/
O=C(Nc1ncc(Cc2ccccc2Cl)s1)C1=NCCN1	21µM*	1%	7%	?
CCc1ccc(CN2CCc3nc(N4CCN(CC)CC4)ncc3C2)cc1	?	-2%	4%	16µM*
CCC(CC)COC(=O)C(C#N)c1nc2ccccc2nc1N1CCOCC1 (configuration not stated)	?	-2%	0%	23µM*
O=C(Cc1ccccc1)NC(NC(=O)Cc1ccccc1)c1cccc([N+](=O)[O-])c1	?	0%	5%	18µM*
COc1cccc(Cn2c(=S)[nH]c3ccc(N4CCOCC4)cc3c2=O)c1	-15%	-5%	9%	-10%
CC(=O)OC1CCC2(C)C(=CCC3C2CCC2(C)C3C[C@@H]3O[C@]32C(C)=O)C1 (some centres not stated)	13%	/	11%[56.1 µM]	3%
SMILES	TDP1 cell CPT	ClpP mod	TDP1 block	DT40 TDP1 no CPT
O=C1CCC[C@H]2OC12[C@@H](O)CCc1ccccc1 (some centres not stated)	/	/	6%[21 µM]	/
CSc1ccc(CN(C)CC(=O)Nc2c(F)cccc2F)cc1	21µM*	/	-5%	?
Cc1ccccc1Nc1nnc(SCC(=O)c2c(N)n(C3CC3)c(=O)[nH]c2=O)s1	-2%	-1%	-7%	-8%
COc1ccc(-n2c(SCc3ccccc3)nc3c([nH]c4ccccc43)c2=O)cc1	?	4%	7%	23µM*
CSc1ccccc1C(=O)C1CCCN(C(=O)NC(C)C)C1 (configuration not stated)	-25%	/	/	-23%
O=C(NCC(c1ccco1)N1CCCCC1)c1ccc(COc2ccccc2)cc1 (configuration not stated)	?	-1%	0%	?
Cc1noc(C)c1C(=O)N1CCC2(CCN(Cc3nccs3)CC2)CC1	2%	/	/	-9%
Cc1ccc(C)c(SC2=NS(=O)(=O)c3ccccc32)c1	/	/	1%	/
O=C1OC(c2ccc(F)cc2)CC1CN1CCOCC1 (configuration not stated)	5.8µM*	-1%	/	10µM*
CN(C)CCN(C(=O)CCc1ccccc1)c1nc2c(F)cc(F)cc2s1	-10%	3%	3%	-20%
N/C(=N\OS(=O)(=O)c1ccc2ccccc2c1)c1ccccn1	1%	/	2%	-4%
N#Cc1ccc(CN2CCC3(CC2)CCN(C(=O)c2ccncc2)CC3)cc1	0%	/	/	-9%
CN(Cc1cccc2cnccc12)C(=O)c1cc(COc2ccc(F)cc2F)on1	?	0%	1%	?
N#Cc1nc(-c2ccco2)oc1N1CCN(c2cccc(Cl)c2)CC1	?	32µM*	8%	-28%
CC(C)(C)OC(=O)N1CCN(c2ccc([N+](=O)[O-])cc2)CC1	0%	2%	1%	3%
CCN(CC)C(=O)Cn1cc(S(=O)(=O)CC(=O)NC2CCCCC2)c2ccccc21	-3%	/	1%	-23%
COc1ccc(CCNc2ncnc3c2nnn3Cc2ccccc2)cc1OC	23µM*	-3%	/	?
COc1ccc(C(=O)NCCc2nc3ccccc3[nH]2)cc1	-19%	2%	-2%[12.3 µM]	-3%
